GPR151 activ – activators of human GPR151, primary screen, cell-based, PathHunter beta-arrestin, luminescence; G-protein coupled receptor 151 (Homo sapiens), Q8TDV0; PathHunter beta-arrestin GPR151 cells; activation, % at 11.2 µM; actives 1% (n = 650,000); AID 1508602, 2020; in the data active = activation above about 4.9%;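 note: 0% = median of compound wells and 100% = cells with positive control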
Target sequence (Q8TDV0 whole entry, looked up): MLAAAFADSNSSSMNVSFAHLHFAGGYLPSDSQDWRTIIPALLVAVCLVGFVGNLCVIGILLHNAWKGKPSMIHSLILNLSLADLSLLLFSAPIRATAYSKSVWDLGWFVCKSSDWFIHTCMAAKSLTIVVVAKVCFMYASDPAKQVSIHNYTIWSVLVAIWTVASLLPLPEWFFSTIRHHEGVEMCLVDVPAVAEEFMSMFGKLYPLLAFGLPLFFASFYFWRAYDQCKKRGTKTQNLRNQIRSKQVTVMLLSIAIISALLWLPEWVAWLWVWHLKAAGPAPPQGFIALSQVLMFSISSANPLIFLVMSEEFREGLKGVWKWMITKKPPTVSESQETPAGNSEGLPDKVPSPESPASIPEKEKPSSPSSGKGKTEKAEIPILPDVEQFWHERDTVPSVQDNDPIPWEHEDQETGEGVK
TEAD-YAP inh – TEAD-YAP interaction inhibition, primary screen, TEAD-YAP interaction inhibitor project, luminescence, HEK-TIYL cells; actives 1.4% (n = 640,000); TEAD-Gal4/YAP UAS-luciferase luminescence; inhibition, % at 9.12 µM; in the data active = inhibition above about 32%;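 note: 0% = median of test compound wells and 100% = reference inhibitor wells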
FBW7 activator – FBW7 E3 ligase activators, primary screen, biochemical, AlphaScreen, human; F-box/WD repeat-containing protein 7 (Homo sapiens), Q969H0; AlphaScreen FBW7–phospho-cyclin E peptide binding, activator screen; normalized activity (activation), % at 26.1 µM; actives 0.13% (n = 650,000); in the data active = normalized activity above about 1.9%;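 note: purified mutant Fbw7 with reduced substrate affinity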
MITF primary – MITF inhibitors, primary screen, biochemical, AlphaScreen, human | AlphaScreen MITF homodimerization, bead proximity signal | inhibition, % at 2.6 µM | AID 1259374, 2018 | Microphthalmia-associated transcription factor (Homo sapiens), O75030 | actives 0.91% (n = 650,000); in the data active = inhibition above about 50%;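 note: 0% = vehicle wells with protein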
MITF inh conf – MITF inhibitors, retest of hits, confirmation, biochemical, AlphaScreen, triplicate. inhibition, % at 2.6 µM. AlphaScreen MITF homodimerization, biotin/His-MITF beads. actives 16% (n = 4,700). shares compounds with MITF primary. AID 1259372, 2018;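 active = inhibition above a cutoff derived from the DMSO control wells, cut at about 28% in these data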;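 note: 0% = MITF dimer wells with DMSO only; inhibitors lower the bead chemiluminescence by keeping MITF from dimerizing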
AS interf DR – AlphaScreen optical interference compounds, dose response, counter-screen, biochemical, HTS; AID 1259373, 2018; shares compounds with MITF primary; IC50, µM; actives 6% (n = 480); AlphaScreen optical interference counterscreen, cell-free; call rule not given here
AlphaScreen intf2 – AlphaScreen optical interference compounds, counter-screen for MITF inhibitor project, biochemical, triplicate. inhibition, % at 2.6 µM. LysRS AlphaScreen counterscreen, signal interference. actives 7.6% (n = 4,700). shares compounds with MITF primary. AID 1259376, 2018;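 active = inhibition above a cutoff derived from the DMSO control wells, cut at about 30% in these data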
* marks the source's active call; other numbers are inactive results; . = no result shown; ! = not active in a repeat. This is a sample that favours compounds with a hit; in the whole collection about 3.5% have one here.

SMILES | GPR151 activ | TEAD-YAP inh | FBW7 activator | MITF primary | MITF inh conf | AlphaScreen intf2 | others
O=C(CCSCCc1ccccn1)Nc1cccc([N+](=O)[O-])c1 | 0 | -2 | 0 | 4 | . | .
OCCN1CCN(c2cc(-c3ccccc3F)nc(-c3cccnc3)n2)CC1 | 1 | 5 | 0 | -5 | . | .
O=C(CC1c2ccccc2Oc2ccccc21)Nc1ccccn1 | 0 | 25 | 0 | 17 | . | .
CCN1CCN(CCOc2cccc(Cl)c2Cl)CC1 | 2 | -2 | 0 | 72* | 8 | 14
COc1ccccc1-n1c(SCC(=O)NNC=O)nnc1-c1ccc(C)cc1 | -2 | -46 | 0 | 84* | 5 | 8
COc1ccc(-c2n[nH]c(=S)n2/N=C/c2cc(OC)ccc2OC)cc1 | 1 | 10 | 0 | 55* | -14 | 6
Cc1cc(Cl)c(OCCN2CCOCC2)c(Cl)c1 | -1 | -7 | 0 | 61* | -1 | 2
OC(CN1CCOCC1)CN1CCN(Cc2ccc3c(c2)OCO3)CC1 (stereo not given) | 0 | -1 | 0 | 76* | 7 | 10
CCOC(=O)c1ccc(NC(=O)CC2C(=O)N(c3ccc(F)cc3)C(=S)N2CCc2ccc(OC)c(OC)c2)cc1 (stereo not given) | 0 | 12 | 0 | 72*! | -7 | -4
CCN(CC(=O)NC1CC1)S(=O)(=O)c1ccc(Cl)cc1 | -1 | 8 | 0 | 16 | . | .
COc1cccc(CN2CCN(Cc3cccc4ccccc34)CC2)c1 | 2 | 2 | 0 | 77* | -15 | 0
CCOC(=O)C1CCCN(Cc2cccc(Br)c2)C1 (stereo not given) | 2 | -6 | 1 | 53* | 35* | 6 | AS interf DR=>6.5
Nc1cccc(Oc2ccc3c(c2)C(=O)N(c2cccc(N)c2)C3=O)c1 | 3 | -2 | 0 | -1 | . | .
COc1ccc(N2Cc3ccc(C(=O)N/N=C/c4ccco4)cc3C2)cc1 | 0 | -21 | 1 | 23 | . | .
O=C(CNC(=O)c1ccccc1)OCc1ccc([N+](=O)[O-])cc1 | 2 | -1 | 0 | -2 | . | .
CCOc1ccc(NC(=O)CN2CCN(CC(=O)C(C)(C)C)CC2)cc1 | 0 | 0 | 0 | -3 | . | .
CN1C/C(=C/c2ccco2)C(=O)/C(=C/c2ccco2)C1 | 0 | 3 | 0 | 28 | . | .
COc1cccc(CN2CCN(Cc3cccc(OC)c3OC)CC2)c1 | 0 | -2 | 0 | 74* | 17 | 19
CCCCCn1c(COc2ccccc2)nc2ccccc21 | 1 | -5 | 0 | 8 | . | .
CCOC(=O)c1sc(N2C(=O)C(=O)/C(=C(/O)c3ccc(OCC)cc3C)C2c2ccc(Cl)cc2)nc1C (stereo not given) | 0 | -7 | 0 | 11 | . | .
O=C(NCC(O)C(=O)N1CCOCC1)c1cccc(Nc2ccc3[nH]ncc3c2)n1 (stereo not given) | 0 | 8 | 0 | 57* | 62* | 7 | AS interf DR=>6.5
CC(=O)NNC(=O)COc1ccc2ccccc2c1 | 0 | 2 | 1 | 16 | . | .
CCNc1cc(C)nc(N2CCN(C(=O)c3cccc(OC)c3)CC2)n1 | -2 | 7 | 0 | 59* | -1 | -2
CCN(CC)CC(O)CNCc1ccc(Cl)cc1 (stereo not given) | 2 | -7 | 0 | 54* | 13 | 17
c1ccc2c(c1)CC(c1nc3ccc(-c4cn[nH]c4)cc3[nH]1)CCO2 (stereo not given) | -2 | 19 | 0 | 1 | . | .
SMILES | GPR151 activ | TEAD-YAP inh | FBW7 activator | MITF primary | MITF inh conf | AlphaScreen intf2 | others
COc1ccc(CN2CCCC(C(=O)N3CCCC3)C2)c(OC)c1 (stereo not given) | -1 | 8 | 0 | 54* | -15 | -3
COc1cccc(N2C(=O)NC(=O)/C(=C/c3c(OC)ccc4ccccc34)C2=O)c1 | -1 | 3 | 0 | -11 | . | .
CCN(C(=O)Cn1cnc2ccccc21)c1cccc2ccccc12 | 1 | 14 | 0 | -1 | . | .
Cc1cc(OCCN2CCOCC2)ccc1C(C)C | -2 | -39 | 0 | 59* | 2 | 3
CC(C(O)c1ccccc1)N(C)CC(=O)Nc1c2c(nc3ccccc13)N(C)CC2 (stereo not given) | 0 | -1 | 0 | 67* | 13 | 27
COc1ccc(C(=O)Cc2ccc(OC)c(OC)c2)c(OC)c1 | 4 | -2 | 0 | -5 | . | .
O=C(Nc1cccc(OC(=O)c2cc(S(=O)(=O)N3CCCCCC3)ccc2Cl)c1)c1ccccc1 | 0 | -3 | 0 | -5 | . | .
O=C(NC12CC3CC(CC(C3)C1)C2)c1cc([N+](=O)[O-])ccc1Cl | -1 | 20 | 0 | 11 | . | .
COc1cc(OC)cc(C(=O)N2CCN(Cc3ccccc3C(F)(F)F)CC2)c1 | 2 | 2 | 0 | 62* | -3 | -2
N#Cc1ccc(NC(=O)C(=O)NCc2ccco2)cc1 | -1 | -1 | 0 | 4 | . | .
Cc1ccc(Cl)cc1N1CCN(C(=S)NCCN2CCOCC2)CC1 | -2 | 1 | 0 | 51* | -1 | 3
O=C(CSc1ncccc1C(=O)N1CCC(Cc2ccccc2)CC1)Nc1ccc(F)c(F)c1 | 2 | 1 | 0 | 7 | . | .
O=C(CCCCCn1c(SCC(=O)c2ccc(Cl)cc2)nc2ccccc2c1=O)NCC1CCCO1 (stereo not given) | -2 | 13 | 1 | -5 | . | .
S=c1[nH]c2ccccc2n2c(=S)[nH]nc12 | -1 | -12 | 0 | 20 | . | .
COCCN(C1CCN(CCc2ccc(Cl)cc2)CC1)S(=O)(=O)c1cccs1 | 0 | 9 | 0 | 63* | 1 | 8
O=S(=O)(Cc1ccccc1)NCC1CCCN(Cc2cn[nH]c2C2CCCCC2)C1 (stereo not given) | 1 | 8 | 0 | 2 | . | .
C=CCOc1ccc(/C=C2/C(=O)ON=C2C)cc1Br | 0 | -11 | 0 | 12 | . | .
Cc1cc(C)n2nc(N)c(N)c2n1 | 0 | -13 | 0 | 62* | 29* | 1 | AS interf DR=>12
c1ccc(CNc2ccnc(Nc3ccccn3)n2)cc1 | 0 | -45 | 0 | 2 | . | .
COc1ccc(C2=NN(C(=O)c3ccccc3)C(c3cc4ccc(OC)cc4nc3Cl)C2)cc1 (stereo not given) | 1 | -2 | 0 | -2 | . | .
CCSc1nnc(NC(=O)CSc2nnc(CNC(=O)c3ccco3)n2-c2ccc(F)cc2)s1 | 3 | -2 | 0 | -17 | . | .
CCN(CC)CCCOc1c(OC)cccc1OC | 1 | 9 | 0 | 75* | 14 | -12
S=c1[nH]nc(-c2ccncc2)n1/N=C/C=C/c1ccco1 | 1 | 2 | 0 | 70* | 80* | 16 | AS interf DR=>6.5
CCC1CN(CC(=O)NC2C3CC4CC(C3)CC2C4)Cc2cc(OC)ccc2O1 (stereo not given) | 1 | -5 | 0 | 60* | -1 | 6
Cc1ccc(-n2cc(-c3ccccc3)c3c(NCCOCCO)ncnc32)cc1Cl | -1 | -9 | 0 | -3 | . | .
O=C(NC(=S)NCc1cccnc1)c1cc2ccccc2o1 | -1 | -6 | 0 | 12 | . | .
C[C@@H]1CN(Cc2nnnn2CC(=O)NCCc2ccccc2F)C[C@H](C)O1 | 0 | -7 | 0 | 8 | . | .
O=C(c1ccncc1)N1CCN(Cc2ccccc2Br)CC1 | 0 | 0 | 0 | 62* | -10 | -2
